# Source: PubChem
# The list is not random: actives were taken first. Their share in the collection is about 2.2%.
# MEKK3 PB1 HTS: modulators (inhibitors or enhancers) of MEK5 binding to human MEKK3 PB1 domain; bead-based flow cytometry, Alexa488-MEK5 binding to MEKK3; actives lie on both sides; 0 = blocked by unlabeled MEK5, 100 = vehicle; Q99759; binding response (% of control), % at 10 µM; 1.4% of 290,000 active;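 active = binding response more than 3 SD above or below the average of its plate-row segment, actives on both sides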;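 note: Alexa488 bead fluorescence after subtracting the streptavidin-only scavenger bead signal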
# MEKK2 mut-MEK5: signal of MEK5 binding to mutant human MEKK2 PB1 domain. percent response, % at 10 µM. bead flow cytometry, Alexa488-MEK5 binding to MEKK2 mutant. 0.35% of 290,000 active; in the data active = percent response above about 24%, passing the limit was not always enough
# VLA-4 inh: inhibition in a human VLA-4 binding assay; 0.2% of 330,000 active; AID 2557; VLA-4 expressing cells, ligand binding flow cytometry; P13612; inhibition, % (about 7 µM as worked out from the volumes in the protocol); in the data active = inhibition above about 50%
# Target sequence (P13612 whole entry, looked up): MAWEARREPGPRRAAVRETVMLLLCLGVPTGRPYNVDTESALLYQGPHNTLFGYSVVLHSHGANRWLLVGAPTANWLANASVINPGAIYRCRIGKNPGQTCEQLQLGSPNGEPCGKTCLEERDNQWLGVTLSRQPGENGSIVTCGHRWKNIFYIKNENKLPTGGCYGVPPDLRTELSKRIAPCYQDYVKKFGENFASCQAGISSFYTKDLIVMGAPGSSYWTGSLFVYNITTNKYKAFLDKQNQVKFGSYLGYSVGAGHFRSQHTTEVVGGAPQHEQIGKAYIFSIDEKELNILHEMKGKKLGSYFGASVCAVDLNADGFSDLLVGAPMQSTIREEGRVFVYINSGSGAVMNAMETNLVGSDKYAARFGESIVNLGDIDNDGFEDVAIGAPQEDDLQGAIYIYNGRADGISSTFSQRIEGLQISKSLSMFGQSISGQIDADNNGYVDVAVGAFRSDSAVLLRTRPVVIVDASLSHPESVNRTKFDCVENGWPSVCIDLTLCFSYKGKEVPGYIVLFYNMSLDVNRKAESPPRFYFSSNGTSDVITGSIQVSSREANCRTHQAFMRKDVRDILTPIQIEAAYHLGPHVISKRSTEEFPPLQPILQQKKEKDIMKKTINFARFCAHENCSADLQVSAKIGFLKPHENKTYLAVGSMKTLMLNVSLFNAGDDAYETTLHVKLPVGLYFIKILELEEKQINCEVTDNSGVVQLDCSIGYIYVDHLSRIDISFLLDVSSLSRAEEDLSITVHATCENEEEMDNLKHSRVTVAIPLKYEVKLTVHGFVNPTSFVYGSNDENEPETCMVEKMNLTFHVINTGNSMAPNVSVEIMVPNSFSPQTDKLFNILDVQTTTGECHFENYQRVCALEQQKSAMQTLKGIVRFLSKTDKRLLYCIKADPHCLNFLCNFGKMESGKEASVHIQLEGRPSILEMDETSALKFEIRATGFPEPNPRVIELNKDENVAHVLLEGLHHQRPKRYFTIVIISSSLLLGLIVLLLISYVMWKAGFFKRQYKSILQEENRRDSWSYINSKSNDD
# MEKK2 WT-MEK5: raises or lowers MEK5 binding to wildtype human MEKK2 PB1 domain; binding response (% of control), % at 10 µM; Q9Y2U5; AID 1531; bead flow cytometry, Alexa488-MEK5 binding to MEKK2 WT; actives lie on both sides; 1.1% of 290,000 active; in the data active = binding response below about 67% or above about 130%
# MEKK2wt confirm: raises or lowers MEK5 binding to wildtype human MEKK2, retest. AID 1892. bead flow cytometry, Alexa488-MEK5 binding to MEKK2 WT; actives lie on both sides. 2.4% of 5,900 active. binding response (% of control), % at 10 µM. shares compounds with MEKK3 PB1 HTS; in the data active = binding response below about 16% or above about 210%; inactive = in between
# MEKK2mut confirm: signal of MEK5 binding to mutant human MEKK2, retest | 2% of 5,900 active | AID 1893 | shares compounds with MEKK3 PB1 HTS | percent response, % at 10 µM | bead flow cytometry, Alexa488-MEK5 binding to MEKK2 mutant; in the data active = percent response mostly above about 71%, no sharp cut-off; inactive = mostly below about 38%;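 note: higher means compound restores mutant binding toward wildtype level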
# MEKK3 confirm: confirmation of inhibitors of MEK5 binding to human MEKK3. shares compounds with MEKK3 PB1 HTS. bead flow cytometry, Alexa488-MEK5 binding to MEKK3; stronger effect = lower value. binding response (% of control), % at 10 µM. 1.8% of 5,900 active. AID 1894;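 active = binding response below 72% of control, or above a set upper limit, though filed actives all read lower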;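 note: 100% = DMSO only wells and 0% = binding blocked by excess unlabeled MEK5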
# Numbers without * were called inactive; nt = not tested or not shown; [ ] = dose if it differs, or a comment.
SMILES,MEKK3 PB1 HTS,MEKK2 mut-MEK5,VLA-4 inh,MEKK2 WT-MEK5,MEKK2wt confirm,MEKK2mut confirm,MEKK3 confirm
O=C(COC(=O)c1ccccc1OC(F)F)Nc1ccc2[nH]c(=O)[nH]c2c1,nt,nt,7.1,nt,nt,nt,nt
CCCn1c(O)c(C=Nc2ccccc2)sc1=S,100.0,-7.0,-4.8,82.0,nt,nt,nt
c1ccc(-c2cc3cc4c(cc3cn2)OCO4)cc1,nt,nt,-10.9,nt,nt,nt,nt
O=C(COC(=O)C1=NN(c2ccccc2)C(=O)CC1)NCc1ccccc1Cl,nt,nt,6.4,nt,nt,nt,nt
O=C(OCc1nnc(-c2ccccc2)o1)c1cccc(-n2cnnn2)c1,nt,nt,12.7,nt,nt,nt,nt
C[C@H](CO)N1C[C@H](C)[C@@H](CN(C)C)Oc2c(NS(=O)(=O)c3cccs3)cccc2C1=O,nt,nt,32.4,nt,nt,nt,nt
CCN(CCNC(=O)C1CCN(Cc2nc(-c3ccc(Cl)cc3)oc2C)CC1)c1ccccc1,107.0,15.0,8.4,163.0*,151.0,33.0,110.0
O=C(CSc1ccc(-c2ccco2)nn1)NCc1ccccc1Cl,135.0*,1.0,11.4,109.0,103.0,1.0,102.0
Cc1oc(-c2cccc(Cl)c2)nc1CN1CCC(C(=O)NC2CC2)CC1,102.0,1.0,4.4,99.0,nt,nt,nt
Cc1ccc(NC(=O)CSC2=C(C#N)C(c3ccc4c(c3)OCO4)CC(=O)N2)cc1C (centres undefined),81.0*[inhibitor],-6.0,4.0,85.0,96.0,-6.0,97.0
COc1ccc(NC(=O)C2CC(=O)N=C(N)S2)cc1 (centres undefined),98.0,2.0,5.0,-11.0*,nt,nt,nt
Cc1ccc(NCC(=O)N/N=C/c2cccc(Oc3ccccc3)c2)cc1,134.0*,1.0,0.1,107.0,104.0,-3.0,100.0
Cc1ccc2c(c1)N(C(=O)CCC(=O)NCCCN1CCC(Cc3ccccc3)CC1)CCO2,103.0,25.0*,-4.2,142.0*,159.0,39.0,112.0
CN(C)CCN(C(=O)c1ccc2c(c1)CCCC2)c1nc2cc3c(cc2s1)OCCO3,102.0,4.0,5.3,118.0,nt,nt,nt
Cc1ccc(C(=O)NCCN2C3=NC[C@H](C)N3C[C@H]2Cc2ccc(O)cc2)cc1Br,98.0,9.0,nt,114.0,nt,nt,nt
N#Cc1cccc(NC(=O)Cn2c3[n+](c4ccc(C(F)(F)F)cc42)CCCCC3)c1,69.0*[inhibitor],0.0,1.2,117.0,111.0,6.0,98.0
C=CCc1c(C)nc2c(OC)cccc2c1Cl,131.0*,-1.0,6.6,111.0,103.0,-2.0,100.0
CCCCNC(=S)N(C)/N=C/c1ccc(OCC(=O)Nc2ccc(OC)cc2)c(OC)c1,142.0*,-1.0,-11.5,107.0,108.0,2.0,101.0
O=C1CC(N2CCN(c3ccc(F)cc3)CC2)C(=O)N1c1ccc2c(c1)OCO2 (centres undefined),2.0*[inhibitor],-84.0,-8.3,1.0*[inhibitor],103.0,4.0,102.0
O=C(NCCC1=CCCCC1)C(=O)NCc1ccccc1,108.0,-1.0,-11.0,99.0,nt,nt,nt
Cc1nn(CC(=O)OCC(=O)c2ccc(OC(F)F)cc2)c(C)c1[N+](=O)[O-],nt,nt,-15.4,nt,nt,nt,nt
COc1ccc(-c2nnc(SCC(=O)c3ccc(O)cc3O)o2)cc1,105.0,2.0,-7.8,102.0,nt,nt,nt
C[C@H](CO)N1C[C@H](C)[C@@H](CN(C)C(=O)NC2CCCCC2)Oc2ccc(NC(=O)CCC(F)(F)F)cc2C1=O,nt,nt,1.7,nt,nt,nt,nt
CCCCOC(=O)Cn1c(=O)n(CC(=O)OCCCC)c2ccccc21,101.0,2.0,-14.6,98.0,nt,nt,nt
CCC1(c2ccccc2)NC(=S)N(c2ccc(C)cc2)N1 (centres undefined),108.0,-5.0,22.6,98.0,nt,nt,nt
SMILES,MEKK3 PB1 HTS,MEKK2 mut-MEK5,VLA-4 inh,MEKK2 WT-MEK5,MEKK2wt confirm,MEKK2mut confirm,MEKK3 confirm
COc1ccccc1C(=O)NCCCn1cc(Br)c(C)n1,122.0,14.0,8.7,138.0*,114.0,12.0,107.0
CCN(CC)S(=O)(=O)c1ccc(N2CCOCC2)c(NC(=O)c2ccc(=O)[nH]c2)c1,nt,nt,-1.8,nt,nt,nt,nt
Cc1csc2c(N3CCN(C(=O)NC(C)(C)C)CC3)ncnc12,114.0,12.0,4.2,109.0,nt,nt,nt
CC(=O)c1c(C)[nH]c(C(=O)CN2CCN(S(=O)(=O)c3ccccc3[N+](=O)[O-])CC2)c1C,nt,nt,5.7,nt,nt,nt,nt
CC(C)CC(NC(=O)C(NC(=O)C1CCC(=O)N1C(=O)OCc1ccccc1)C(C)C)C(=O)N1CCCC1C(N)=O (centres undefined),99.0,-5.0,4.5,93.0,nt,nt,nt
COc1ccccc1NC(=O)c1ccc(NC(=O)c2nc3nccc(C)n3n2)cc1,nt,nt,6.5,nt,nt,nt,nt
COc1cc(/C=N/NC(=O)C(=O)NCC2CCCO2)ccc1O (centres undefined),162.0*,3.0,10.7,117.0,103.0,0.0,103.0
Cc1ccc(N2C(=O)CC(C)CC2=O)cc1,106.0,8.0,4.0,106.0,nt,nt,nt
CCOC(=O)c1sc(SC)c2c1CCC/C2=N/OC,131.0*,30.0,-6.3,118.0,99.0,0.0,102.0
O=C1CC(c2cccc(Cl)c2)c2cc3c(cc2N1)CCC3 (centres undefined),2.0*[inhibitor],-27.0,-12.2,-2.0*[inhibitor],88.0,-6.0,95.0
CCn1c(SCC(=O)N/N=C/C(C)=C/c2ccco2)nnc1-c1ccccc1,104.0,2.0,3.9,99.0,nt,nt,nt
Cc1c(C(=O)N2CCOCC2)sc(NC(=O)Cc2ccccc2)c1C#N,99.0,-8.0,2.4,103.0,nt,nt,nt
O=C(NC1=NCCS1)C1COc2ccccc2O1 (centres undefined),1.0*[inhibitor],-8.0,-0.8,-1.0*[inhibitor],98.0,1.0,99.0
CCCCNC(=O)C1CCN(c2nc(C)cc(C)n2)CC1,104.0,2.0,0.7,107.0,nt,nt,nt
COc1ccc(NC(=O)COC(=O)c2ccc([N+](=O)[O-])o2)cc1Cl,131.0*,5.0,-6.4,123.0,106.0,6.0,106.0
COc1ccc(-c2csc(NC(=O)CN3C(=O)CCC3=O)n2)c(OC)c1,142.0*,1.0,5.7,111.0,97.0,-4.0,95.0
O=C(CSc1ccc2ccccc2c1)Nc1ncccn1,100.0,2.0,17.9,102.0,nt,nt,nt
CCN(CC(=O)NCc1cccs1)S(=O)(=O)c1ccc(F)cc1,nt,nt,0.8,nt,nt,nt,nt
O=C(NCCN1CCCCCC1)c1ccc(N2CCCC2=O)cc1,101.0,9.0,12.9,145.0*,127.0,20.0,103.0
COc1ccc(-n2c(-c3ccc(Cl)cc3)c[n+]3c2CCc2ccccc2-3)cc1,75.0,-14.0,1.0,85.0,nt,nt,nt
Nc1ccccc1C(O)(Cc1ccccc1)c1ccccc1 (centres undefined),104.0,5.0,20.5,101.0,nt,nt,nt
Cc1noc(C)c1COC(=O)CCOc1ccccc1,97.0,-3.0,1.4,95.0,nt,nt,nt
Cc1cn(-c2ccccc2)c(C)c1/C=N\Nc1nc(N2CCOCC2)nc(N2CCOCC2)n1,95.0,-6.0,4.3,100.0,nt,nt,nt
CNC(=S)Nc1ccc(OC)c(OC)c1,2.0*[inhibitor],-21.0,3.2,3.0*[inhibitor],100.0,3.0,104.0
